The record followed here is PubChem BioAssay (EPA / NIEHS).

What all share (conditions): mRNA level, 48 h; actives raise or lower the signal
Read-out in experiment [1]: Cyclin D2 (CCND2), CCND2 (gene 894)
Description: LTEA_HepaRG_CCND2: Life Technologies and Expression Analysis (LTEA) Assay for Cyclin D2 (CCND2) using HepaRG (AID 2283449).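 Also: CCND2 transcript measured by TaqMan qRT-PCR and normalised to three housekeeping genes.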 An outline of the steps: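 Chemicals in 0.5% DMSO, eight half-log concentrations from 100 uM top, were applied in duplicate for 48 h to human HepaRG cells in serum-free induction medium. CCND2 mRNA by TaqMan qRT-PCR, normalised to ACTB/GAPDH/POLR2A; bidirectional fit versus DMSO.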

Read-out in experiment [2]: Cyclin Dependent Kinase Inhibitor 1A (CDKN1A), CDKN1A (gene 1026)
Put plainly: LTEA_HepaRG_CDKN1A: Life Technologies and Expression Analysis (LTEA) Assay for Cyclin Dependent Kinase Inhibitor 1A (CDKN1A) using HepaRG (AID 2283450). An outline of the steps: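 Gain or loss of CDKN1A transcript is scored by bidirectional fitting against 0.5% DMSO vehicle. Human HepaRG cultures receive chemicals for 48 h across an 8-point series peaking at 100 uM; expression comes from qRT-PCR.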

Read-out in experiment [3]: catalase (CAT), CAT (gene 847)
Description: LTEA_HepaRG_CAT: Life Technologies and Expression Analysis (LTEA) Assay for catalase (CAT) using HepaRG (AID 2283452).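 As to AC50: TaqMan qRT-PCR signal normalized to ACTB GAPDH and POLR2A housekeeping genes.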 The method, boiled down:
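HepaRG cells in serum-free induction medium, 0.5% DMSO vehicle, exposed 48 h in duplicate over 8 half-log concentrations from 100 uM. CAT mRNA measured by qRT-PCR, normalized to ACTB, GAPDH, POLR2A; bidirectional fit versus DMSO.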

Read-out in experiment [4]: flavin-containing dimethylaniline monooxygenases 3 (FMO3), FMO3 (gene 2328)
Description: LTEA_HepaRG_FMO3: Life Technologies and Expression Analysis (LTEA) Assay for flavin-containing dimethylaniline monooxygenases 3 (FMO3) using HepaRG (AID 2283453). An outline of the steps:
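Differentiated HepaRG cells in serum-free induction medium, exposed 48 h in duplicate to 8 half-log concentrations up to 100 uM in 0.5% DMSO. FMO3 mRNA by qRT-PCR, normalized to ACTB, GAPDH, POLR2A; bidirectional fit vs DMSO.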

Read-out in experiment [5]: Cytochrome P450 (CYP1A1), CYP1A1 (gene 1543)
Put plainly: LTEA_HepaRG_CYP1A1: Life Technologies and Expression Analysis (LTEA) Assay for Cytochrome P450 (CYP1A1) using HepaRG (AID 2283454). The method, boiled down: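 Using HepaRG cultures with 0.5% DMSO as vehicle, eight-concentration exposures (max 100 uM) lasted 48 h. Transcript levels were measured by TaqMan qRT-PCR and normalized to ACTB, GAPDH and POLR2A.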

Read-out in experiment [6]: CFLAR gene, CFLAR (gene 8837)
Put plainly: LTEA_HepaRG_CFLAR: Life Technologies and Expression Analysis (LTEA) Assay for CFLAR gene using HepaRG (AID 2283455). An outline of the steps:
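Differentiated HepaRG cells in serum-free induction medium were exposed 48 h in duplicate to eight half-log concentrations up to 100 uM in 0.5% DMSO; mRNA measured by TaqMan qRT-PCR, normalized to ACTB, GAPDH, POLR2A; bidirectional fitting versus DMSO.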

Read-out in experiment [7]: Forkhead box O1 (FOXO1), FOXO1 (gene 2308)
Description: LTEA_HepaRG_FOXO1: Life Technologies and Expression Analysis (LTEA) Assay for Forkhead box O1 (FOXO1) using HepaRG (AID 2283456). The method, boiled down:
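Differentiated HepaRG cells, in serum-free induction medium with 0.5% DMSO, exposed 48 h in duplicate to 8-point half-log series from 100 uM. FOXO1 mRNA measured by TaqMan qRT-PCR, normalized to ACTB, GAPDH, POLR2A; bidirectional fit versus DMSO.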

Read-out in experiment [8]: growth arrest and DNA damage 45 (GADD45A), GADD45A (gene 1647)
Put plainly: LTEA_HepaRG_GADD45A: Life Technologies and Expression Analysis (LTEA) Assay for growth arrest and DNA damage 45 (GADD45A) using HepaRG (AID 2283458). An outline of the steps: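 Cells plated and cultured 48 h, switched to serum-free induction medium, then dosed for 48 h (100 uM top, half-log dilutions, 0.5% DMSO). RNA was isolated and transcript measured by Fluidigm qRT-PCR.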

Read-out in experiment [9]: Forkhead box O3 (FOXO3), FOXO3 (gene 2309)
Put plainly: LTEA_HepaRG_FOXO3: Life Technologies and Expression Analysis (LTEA) Assay for Forkhead box O3 (FOXO3) using HepaRG (AID 2283459). The method, boiled down: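 Differentiated human HepaRG cells, 48 h post-plating, exposed in duplicate for 48 h in serum-free induction medium; 8-point half-log series from 100 uM in 0.5% DMSO. FOXO3 mRNA by TaqMan qRT-PCR, normalized to ACTB/GAPDH/POLR2A; bidirectional fit versus DMSO.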

Read-out in experiment [10]: ABC Transporter (ABCB1), ABCB1 (gene 5243)
Description: LTEA_HepaRG_ABCB1: Life Technologies and Expression Analysis (LTEA) Assay for ABC Transporter (ABCB1) using HepaRG (AID 2283460). An outline of the steps:
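HepaRG cells exposed in duplicate for 48 h in serum-free induction medium to eight half-log concentrations up to 100 uM in 0.5% DMSO. ABCB1 mRNA quantified by qRT-PCR, normalised to ACTB, GAPDH and POLR2A; fitted bidirectionally versus DMSO.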

Read-out in experiment [11]: growth arrest and DNA damage 45 (GADD45B), GADD45B (gene 4616)
Description: LTEA_HepaRG_GADD45B: Life Technologies and Expression Analysis (LTEA) Assay for growth arrest and DNA damage 45 (GADD45B) using HepaRG (AID 2283461). An outline of the steps: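 Human HepaRG monolayers receive chemicals for 48 h at eight half-log concentrations, highest 100 uM, in 0.5% DMSO. Expression is measured by TaqMan qRT-PCR and normalized to ACTB, GAPDH and POLR2A.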

Read-out in experiment [12]: ABC Transporter (ABCB11), ABCB11 (gene 8647)
Put plainly: LTEA_HepaRG_ABCB11: Life Technologies and Expression Analysis (LTEA) Assay for ABC Transporter (ABCB11) using HepaRG (AID 2283463). An outline of the steps: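 Differentiated human HepaRG cells in serum-free induction medium, dosed in duplicate for 48 h. Eight-point half-log series from 100 uM in 0.5% DMSO; ABCB11 mRNA by qRT-PCR, normalized to ACTB, GAPDH, POLR2A, fitted bidirectionally versus DMSO.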

Read-out in experiment [13]: ABC Transporter (ABCC2), ABCC2 (gene 1244)
Description: LTEA_HepaRG_ABCC2: Life Technologies and Expression Analysis (LTEA) Assay for ABC Transporter (ABCC2) using HepaRG (AID 2283464). An outline of the steps: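 After plating and 48 h culture, HepaRG medium is replaced with serum-free induction medium and chemicals are added (8 concentrations, max 100 uM, 0.5% DMSO) for 48 h. Total RNA then undergoes qRT-PCR for ABCC2 with housekeeping normalization.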

Read-out in experiment [14]: Broad substrate specificity ATP-binding cassette transporter ABCG2 (Homo sapiens) (UniProt Q9UNQ0)
Put plainly: LTEA_HepaRG_ABCG2: Life Technologies and Expression Analysis (LTEA) Assay for ABC Transporter (ABCG2) using HepaRG (AID 2283465). An outline of the steps:
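Differentiated HepaRG cells were exposed for 48 h in serum-free induction medium to 8 half-log concentrations, top 100 uM, in 0.5% DMSO. ABCG2 mRNA was measured by qRT-PCR, normalized to ACTB, GAPDH and POLR2A, with bidirectional fitting versus DMSO.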

Read-out in experiment [15]: Peroxisomal acyl-coenzyme A oxidase 1 (ACOX1) gene, ACOX1 (gene 51)
Description: LTEA_HepaRG_ACOX1: Life Technologies and Expression Analysis (LTEA) Assay for Peroxisomal acyl-coenzyme A oxidase 1 (ACOX1) gene using HepaRG (AID 2283467). An outline of the steps: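 HepaRG cells, plated 48 h then switched to serum-free induction medium, were exposed in duplicate for 48 h to 8-point half-log concentrations up to 100 uM in 0.5% DMSO. ACOX1 mRNA was measured by qRT-PCR, normalized to ACTB/GAPDH/POLR2A, and fitted bidirectionally versus DMSO.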

Read-out in experiment [16]: Alkaline Phosphatase, Placental (ALPP) gene, ALPP (gene 250)
Put plainly: LTEA_HepaRG_ALPP: Life Technologies and Expression Analysis (LTEA) Assay for Alkaline Phosphatase, Placental (ALPP) gene using HepaRG (AID 2283468). An outline of the steps: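 Using human liver HepaRG cells, chemicals are tested in duplicate over 48 h at half-log concentrations topping at 100 uM; phenobarbital 1 mM serves as induction control. ALPP mRNA change by qRT-PCR, bidirectional fit against vehicle.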

Read-out in experiment [17]: ATP-citrate lyase (ACLY), ACLY (gene 47)
Description: LTEA_HepaRG_ACLY: Life Technologies and Expression Analysis (LTEA) Assay for ATP-citrate lyase (ACLY) using HepaRG (AID 2283466). The method, boiled down: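 Differentiated HepaRG cells exposed 48 h in serum-free induction medium to eight half-log concentrations up to 100 uM in 0.5% DMSO, duplicates. Transcript measured by Fluidigm TaqMan qRT-PCR, normalized to ACTB, GAPDH, POLR2A; bidirectional fit versus DMSO.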

The source made the active and inactive calls. The calls were made as follows: active = hit-call score of the fitted dose curve at least 0.9, where 1 is the maximum; inactive = score below 0.9.

Broad substrate specificity ATP-binding cassette transporter ABCG2 (Homo sapiens), sequence (Q9UNQ0 whole entry, looked up): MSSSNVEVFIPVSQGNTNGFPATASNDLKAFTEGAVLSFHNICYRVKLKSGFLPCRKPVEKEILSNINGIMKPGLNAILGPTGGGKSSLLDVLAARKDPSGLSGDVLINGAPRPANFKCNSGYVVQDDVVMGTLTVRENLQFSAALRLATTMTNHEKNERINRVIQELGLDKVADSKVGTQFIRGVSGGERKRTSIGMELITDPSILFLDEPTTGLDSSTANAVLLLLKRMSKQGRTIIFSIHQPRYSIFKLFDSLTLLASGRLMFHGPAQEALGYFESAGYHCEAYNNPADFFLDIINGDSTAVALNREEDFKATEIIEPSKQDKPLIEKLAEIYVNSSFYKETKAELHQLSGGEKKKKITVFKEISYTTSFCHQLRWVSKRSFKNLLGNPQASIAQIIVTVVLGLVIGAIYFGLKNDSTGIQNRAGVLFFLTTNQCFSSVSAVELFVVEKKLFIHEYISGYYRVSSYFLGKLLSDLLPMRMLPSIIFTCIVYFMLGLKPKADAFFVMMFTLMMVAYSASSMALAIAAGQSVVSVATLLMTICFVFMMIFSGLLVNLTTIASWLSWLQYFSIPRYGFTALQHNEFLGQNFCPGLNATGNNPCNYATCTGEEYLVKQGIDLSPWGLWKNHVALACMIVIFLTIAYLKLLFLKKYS

Take `CCCCCCCCC(=O)O`: the molecule was classed as inactive in [1], in [2], in [3], in experiment [4], in experiment [5] and in [6]. Further, the result in [7], in experiment [8], in experiment [9], in experiment [10], in experiment [11] and in experiment [12] was inactive. Moreover, the molecule was classed as inactive in experiment [13], in [14], in experiment [15] and in [16].

Consider `CN1CCC[C@H]1c1cccnc1`, for which the call in experiment [1], in experiment [2], in [3], in experiment [4], in experiment [6] and in [7] was inactive. Further, the call in experiment [8], in experiment [9], in [10], in [11], in [12] and in experiment [13] was inactive. Moreover, the molecule was called inactive in [14] and in [16]. In addition, the results for the AC50 in experiment [5] and in [15] were 70.6 µM (active) and 12.6 µM (active), respectively.

Take `CC1=C(/C=C/C(C)=C/C=C/C(C)=C/C(=O)O)C(C)(C)CCC1`: the molecule was called inactive in experiment [1], in [2], in experiment [7], in experiment [8], in experiment [9] and in experiment [11]. In addition, the molecule was called inactive in experiment [13], in [15] and in [16]. In addition, the AC50 in experiment [3] is 9.37 µM (active); in experiment [4], 446 nM (active); in [5], 35.9 µM (active); in experiment [6] it was 5.84 µM (active); in experiment [10], 810 nM (active); in experiment [12], 29.4 µM (active). Besides, in [14], the AC50 is 3.14 µM (active).

Consider `OC1CCCCC1`, for which the result in experiment [2], in experiment [3], in [4], in [5], in experiment [6] and in [7] was inactive. Further, the molecule was called inactive in experiment [8], in experiment [9], in experiment [10], in experiment [11], in experiment [12] and in experiment [13]. Also, the result in experiment [14], in experiment [15] and in [16] was inactive.

Consider `CCC(C)(C)C1CCC(O)CC1` (configuration not stated), for which the result in [1], in [2], in experiment [3], in experiment [4], in experiment [5] and in [6] was inactive. Further, the molecule was called inactive in [7], in experiment [8], in experiment [9], in experiment [10], in experiment [11] and in experiment [12]. The result in [13], in [14], in [17], in [15] and in experiment [16] was inactive.

In the case of `CCCOc1sc(C(=O)N2CCC(c3cc(CN)ccc3F)CC2)c(C)c1Br`, the outcome in experiment [1], in experiment [2], in experiment [3], in [4], in [5] and in experiment [6] was inactive. Besides, the molecule was classed as inactive in experiment [7], in [8], in [9], in experiment [10], in [11] and in experiment [12]. In addition, the molecule was called inactive in experiment [13], in [14], in experiment [15] and in experiment [16].

`CCCCC(CC)COC(=O)CCCCC(=O)OCc1ccccc1` (configuration not stated): the outcome in experiment [1], in experiment [2], in experiment [3], in experiment [4], in experiment [6] and in [7] was inactive. The result in [8], in [9], in experiment [10], in [11], in [12] and in [13] was inactive. Further, the molecule was classed as inactive in [14], in experiment [15] and in experiment [16]. Also, the AC50 in experiment [5] was 50 µM (active).

The AC50 is the concentration at which the activity in the assay is half-maximal.
